Results from the supplement of paper PMC10646978.
± gives the standard deviation.

How the values were obtained:
Conditions in all cases: modulator concentration 10 µM
[1] = tested on: RAW-Dual (murine macrophage reporter line); test: NF-kB reporter (SEAP) activity fold change vs agonist alone; higher = enhanced NF-kB activity
In short: (§1)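 RAW-Dual murine macrophage reporter cells were plated at 50 000 per well in 384-well plates, pin-transferred compound to 10 μM final, and pre-incubated for 1 hour at 37 °C before a PRR agonist was added and the cells incubated overnight. NF-κB activity was read from supernatant SEAP with QUANTI-Blue at 620 nm absorbance, and IRF activity from Lucia luciferase with QUANTI-Luc by luminescence. Each signal was expressed as fold change by dividing by the mean agonist-only control on the same plate. Two replicate plates were averaged, with errors obtained by propagation.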

[2] = tested on: RAW-Dual (murine macrophage reporter line); test: IRF reporter (Lucia luciferase) activity fold change vs agonist alone; higher = enhanced IRF activity
In short: as §1

[3] = tested on: RAW-Dual (murine macrophage reporter line); test: viability score (confluency relative to resting cells, overnight) (fraction); higher = more viable, active = viable (0.7 or more)
In short: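 Two confluency masks, generated with IncuCyte software over all imaged wells, were applied to IncuCyte images of RAW-Dual macrophages. The cells, in 384-well plates, had been exposed overnight to 10 μM final compound. The viability score is confluency as a fraction of resting cells, and a compound met the cutoff only with both masks above 70% of resting cells.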

[4] = agonist: CpG ODN 1826 0.5 ug/mL

| Compound | NF-kB reporter [1, 4] | NF-kB reporter ([1]; agonist: LPS 0.1 ug/mL) | NF-kB reporter ([1]; agonist: MPLA […]) | IRF reporter ([2]; agonist: 3'3'-cGAMP 10 ug/mL) | IRF reporter ([2]; agonist: LPS 0.1 ug/mL) | IRF reporter ([2]; agonist: MPLA […]) | viability score [3] |
| --- | --- | --- | --- | --- | --- | --- | --- |
| CCN1CCN(CC(O)COc2ccc(C(C)(C)C)cc2C(C)(C)C)CC1.Cl.Cl (centres undefined) | 0.72 ± 0.12 | 0.999 ± 0.08 | 2.1 ± 0.29 | 0.96 ± 0.052 | 1.24 ± 0.14 | 2.24 ± 0.24 | 0.25 (inactive) |
| O=C1CCC(=O)N1C1CC2CCC(C1)N2C(=O)c1cnccn1 (centres undefined) | 0.892 ± 0.056 | 0.903 ± 0.081 | 1.06 ± 0.057 | 1.03 ± 0.053 | 1.22 ± 0.19 | 1.31 ± 0.41 | 0.954 (active) |
| O=C(NCCc1csc(-c2ccc(F)cc2)n1)c1ccc(Br)cc1 | 0.825 ± 0.064 | 1.18 ± 0.089 | 1.19 ± 0.043 | 0.693 ± 0.027 | 1.07 ± 0.11 | 1.19 ± 0.15 | 0.999 (active) |
| COc1ccc(S(=O)(=O)NCCn2nc(C(F)(F)F)cc2C2CC2)cc1 | 0.935 ± 0.077 | 1.09 ± 0.083 | 1.04 ± 0.029 | 0.996 ± 0.037 | 0.953 ± 0.096 | 0.834 ± 0.15 | 0.979 (active) |
| COCc1cc(C)nc2sc(C(=O)c3cccc([N+](=O)[O-])c3)c(N)c12 | 0.804 ± 0.063 | 0.719 ± 0.034 | 0.78 ± 0.29 | 0.943 ± 0.043 | 1.36 ± 0.12 | 1.53 ± 0.14 | 1.01 (active) |
| COc1cc(C=NNc2ccc(C(=O)O)cc2)cc(Br)c1O | 1.16 ± 0.13 | 0.97 ± 0.062 | 1.09 ± 0.1 | 0.198 ± 0.006 | 0.241 ± 0.061 | 0.223 ± 0.035 | 1 (active) |
| CC(=O)Oc1ccc2c(C)c(Cl)c(=O)oc2c1C | 1.14 ± 0.24 | 1.01 ± 0.08 | 0.96 ± 0.1 | 0.93 ± 0.024 | 1.25 ± 0.19 | 1.19 ± 0.16 | 1.01 (active) |
| CN(C)CCCN1c2ccccc2Sc2ccccc21.Cl | 0.791 ± 0.075 | 0.956 ± 0.12 | 1.25 ± 0.054 | 0.719 ± 0.051 | 0.994 ± 0.07 | 0.798 ± 0.069 | 0.534 (inactive) |
| Cc1cccc(Nc2ccccc2C(=O)O)c1C | 0.847 ± 0.063 | 0.923 ± 0.13 | 0.962 ± 0.035 | 1.03 ± 0.075 | 1.03 ± 0.092 | 0.98 ± 0.089 | 0.999 (active) |
| O=C1CNC(=O)N1CC(O)Cn1c2ccc(Br)cc2c2cc(Br)ccc21 (centres undefined) | 0.998 ± 0.091 | 0.791 ± 0.068 | 0.908 ± 0.025 | 0.989 ± 0.22 | 0.928 ± 0.044 | 0.698 ± 0.079 | 0.926 (active) |
| Cc1cc(C(=O)N2CCC(Oc3cccc4cccnc34)CC2)n(C)n1 | 0.994 ± 0.3 | 1.08 ± 0.054 | 1.07 ± 0.081 | 0.942 ± 0.035 | 1.03 ± 0.11 | 1.13 ± 0.18 | 0.536 (inactive) |
| CCOC(=O)C(CC)Oc1ccc2c(C)c(CC)c(=O)oc2c1 (centres undefined) | 0.955 ± 0.063 | 0.875 ± 0.071 | 0.976 ± 0.035 | 0.832 ± 0.03 | 0.852 ± 0.13 | 0.848 ± 0.27 | 0.986 (active) |
| O=c1oc2cc(O)ccc2s1 | 1.11 ± 0.088 | 1.02 ± 0.07 | 1.02 ± 0.026 | 0.911 ± 0.05 | 0.962 ± 0.067 | 0.827 ± 0.074 | 1 (active) |
| COC(CNC(=O)COc1cccc2c1OC(C)(C)C2)c1ccc(Cl)s1 (centres undefined) | 0.539 ± 0.028 | 1.19 ± 0.1 | 0.998 ± 0.043 | 0.873 ± 0.046 | 0.883 ± 0.06 | 1.14 ± 0.34 | 0.939 (active) |
| Oc1ccc(C=NCc2ccccc2)cc1 | 1.11 ± 0.12 | 1.08 ± 0.079 | 1.04 ± 0.038 | 0.921 ± 0.11 | 0.999 ± 0.05 | 1.06 ± 0.19 | 1 (active) |
| COc1ccccc1OCC(O)COC(N)=O (centres undefined) | 1.56 ± 0.26 | 1.28 ± 0.17 | 0.938 ± 0.058 | 0.93 ± 0.041 | 1.49 ± 0.15 | 1.21 ± 0.12 | 0.985 (active) |
| CC(Oc1cccc(Cl)c1)C(=O)NCc1ccncc1 (centres undefined) | 0.955 ± 0.098 | 1.09 ± 0.071 | 1.07 ± 0.091 | 0.985 ± 0.057 | 1.24 ± 0.13 | 0.988 ± 0.11 | 1.02 (active) |
| CN1CCN(C(=O)N2CCC3(CC2)CC3(F)F)CC1 | 1.1 ± 0.07 | 0.939 ± 0.12 | 0.974 ± 0.025 | 0.894 ± 0.035 | 0.914 ± 0.086 | 0.815 ± 0.086 | 0.996 (active) |
| CCCCCCCCCCCC1=C(O)C(=O)C=C(O)C1=O | 0.901 ± 0.22 | 0.642 ± 0.034 | 0.675 ± 0.045 | 0.566 ± 0.019 | 0.823 ± 0.09 | 0.774 ± 0.086 | 0.167 (inactive) |
| OCc1ccccc1OC1OC(CO)C(O)C(O)C1O (centres undefined) | 1.13 ± 0.27 | 1.07 ± 0.094 | 1.05 ± 0.069 | 0.889 ± 0.03 | 1.22 ± 0.23 | 1.13 ± 0.19 | 1 (active) |
| CC(C)(O)CNc1nc(Nc2ccnc(C(F)(F)F)c2)nc(-c2cccc(C(F)(F)F)n2)n1 | 1.13 ± 0.37 | 1.19 ± 0.079 | 1.12 ± 0.087 | 1.01 ± 0.053 | 1.3 ± 0.19 | 1.54 ± 0.15 | 0.999 (active) |
| CS(=O)(=O)N(CC(=O)NCCSCc1cccc(Cl)c1)c1ccc(F)cc1 | 0.742 ± 0.059 | 1.06 ± 0.059 | 0.857 ± 0.07 | 1.2 ± 0.03 | 1.13 ± 0.1 | 0.867 ± 0.26 | 1.01 (active) |
| N#Cc1nc(-c2ccc(COc3ccccc3)o2)oc1N1CCc2ccccc2C1 | 0.987 ± 0.049 | 1.13 ± 0.089 | 0.896 ± 0.05 | 0.964 ± 0.078 | 1 ± 0.16 | 0.989 ± 0.38 | 1.01 (active) |
| O=C(c1ccccc1)c1ccc2n1CCC2C(=O)O (centres undefined) | 0.921 ± 0.13 | 1.09 ± 0.14 | 0.895 ± 0.073 | 0.94 ± 0.048 | 1.15 ± 0.26 | 1.04 ± 0.16 | 0.996 (active) |
| Cc1cc(N2CCCCC2)nc2ccccc12 | 0.493 ± 0.041 | 0.701 ± 0.056 | 0.73 ± 0.093 | 0.982 ± 0.032 | 1.03 ± 0.098 | 1.21 ± 0.17 | 0.293 (inactive) |
| COCCOC(=O)C1=C(C)NC(C)=C(C(=O)OC(C)C)C1c1cccc([N+](=O)[O-])c1 (centres undefined) | 0.837 ± 0.07 | 1.05 ± 0.064 | 0.88 ± 0.076 | 1.11 ± 0.037 | 1.31 ± 0.18 | 1.11 ± 0.13 | 0.979 (active) |
| Cc1ccc(-n2nc(C(C)(C)C)cc2NC(=O)Nc2ccc(OCCN3CCOCC3)c3ccccc23)cc1 | 0.68 ± 0.13 | 0.658 ± 0.052 | 0.784 ± 0.077 | 1.19 ± 0.058 | 0.741 ± 0.14 | 0.844 ± 0.1 | 1.02 (active) |
